Assay outcomes deposited in PubChem BioAssay by The Scripps Research Institute Molecular Screening Center.
GPR151 ag – activates the human receptor GPR151. activation, % at 11.2 µM. PathHunter beta-arrestin GPR151 cells, luminescence. AID 1508602. hit rate 1% among 650,000; in the data active = activation above about 4.9%;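 also: 0% = median of compound wells and 100% = cells with positive control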
Target sequence (Q8TDV0 whole entry, looked up): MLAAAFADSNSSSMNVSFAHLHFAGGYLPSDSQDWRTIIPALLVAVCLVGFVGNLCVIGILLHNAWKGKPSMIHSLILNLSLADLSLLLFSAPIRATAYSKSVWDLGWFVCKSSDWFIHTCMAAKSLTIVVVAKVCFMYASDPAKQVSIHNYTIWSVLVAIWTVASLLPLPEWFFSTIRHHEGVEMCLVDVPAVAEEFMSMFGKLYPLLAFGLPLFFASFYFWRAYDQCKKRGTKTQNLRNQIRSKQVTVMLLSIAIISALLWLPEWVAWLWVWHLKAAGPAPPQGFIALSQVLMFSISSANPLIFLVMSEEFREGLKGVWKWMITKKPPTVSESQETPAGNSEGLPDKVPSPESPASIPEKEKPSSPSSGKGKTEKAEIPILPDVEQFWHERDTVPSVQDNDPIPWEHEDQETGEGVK
TEAD-YAP block – TEAD-YAP interaction inhibition. HEK-TIYL cells, TEAD-Gal4/YAP UAS-luciferase luminescence. hit rate 1.4% among 640,000. inhibition, % at 9.12 µM; in the data active = inhibition above about 32%;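 also: 0% = median of test compound wells and 100% = reference inhibitor wells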
MITF inh – human MITF inhibition, primary screen | hit rate 0.91% among 650,000 | O75030 | inhibition, % at 2.6 µM | AlphaScreen MITF homodimerization, bead proximity signal; in the data active = inhibition above about 50%;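 also: 0% = vehicle wells with protein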
FBW7 act – activators of human E3 ligase FBW7; Q969H0; normalized activity (activation), % at 26.1 µM; AlphaScreen FBW7–phospho-cyclin E peptide binding, activator screen; AID 1259310; hit rate 0.13% among 650,000; in the data active = normalized activity above about 1.9%;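 also: purified mutant Fbw7 with reduced substrate affinity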
MITF inh conf – confirmation of human MITF inhibitors | shares compounds with MITF inh | AlphaScreen MITF homodimerization, biotin/His-MITF beads | inhibition, % at 2.6 µM | hit rate 16% among 4,700 | AID 1259372;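 active = inhibition above a cutoff derived from the DMSO control wells, cut at about 28% in these data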;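 also: 0% = MITF dimer wells with DMSO only; inhibitors lower the bead chemiluminescence by keeping MITF from dimerizing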
AlphaScreen DR – AlphaScreen optical interference, dose response counter-screen. shares compounds with MITF inh. AlphaScreen optical interference counterscreen, cell-free. IC50, µM. hit rate 6% among 480; call rule not given here
AlphaScreen intf2 – AlphaScreen optical interference, counter-screen; LysRS AlphaScreen counterscreen, signal interference, triplicate; hit rate 7.6% among 4,700; AID 1259376; shares compounds with MITF inh; inhibition, % at 2.6 µM;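 active = inhibition above a cutoff derived from the DMSO control wells, cut at about 30% in these data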
* marks the source's active call; other numbers are inactive results; . = no result given; ! = not confirmed by another sample. Shown are actives, neighbours in structure and some others; about 3.5% of the full set was active somewhere.

SMILES	GPR151 ag	TEAD-YAP block	MITF inh	FBW7 act	MITF inh conf	AlphaScreen intf2	others
O=C(COc1ccc2ccccc2c1)NNC(=O)c1ccc(Cl)cc1	0	-4	4	0	.	.
NCc1nc2ccc(Cc3ccc4nc(CN)[nH]c4c3)cc2[nH]1	-1	-4	105*	0	84*	100*
CCCc1nc2ccccc2c(NC(=O)CN(C)CCc2ccc(OC)c(OC)c2)c1CC	3	7	70*	0	7	-1
Cc1cccc(NC(=O)c2ccc(NS(=O)(=O)c3ccc4[nH]cc(C(=O)O)c(=O)c4c3)cc2)c1	1	5	70*	1	41*	-5
CC1CCN(S(=O)(=O)c2ccc(-c3nnc(SCC4CCCO4)o3)cc2)CC1 (centres undefined)	0	7	15	0	.	.
O=C(NCC1CCCN(S(=O)(=O)/C=C/c2ccccc2)C1)c1cc2ccccc2[nH]1 (centres undefined)	-1	4	-14	0	.	.
CC1CC(OC(=O)Nc2ccccc2)C2C=C(Cl)C=CC2S1 (centres undefined)	0	27	19	0	.	.
CCOc1ccc(NC(=O)C(=O)NCCCO)cc1	0	-11	19	1	.	.
COCC(C)n1c(C)cc(C(=O)COC(=O)c2c(OC)cccc2OC)c1C (centres undefined)	-2	22	10	0	.	.
CC1CCc2c(sc3nnn(CC(=O)NCc4cccs4)c(=O)c23)C1 (centres undefined)	1	43*	8	0	.	.
COc1ccc(OC)c(CN2CCN(C3CCC(c4ccccc4)CC3)CC2)c1 (centres undefined)	0	-4	54*	0	-2	10
O=C1CCCN1CCCNCC(=O)N1c2ccccc2Sc2ccccc21	-1	3	76*	0	-16	-1
c1ccc(Oc2cccc(OCCCCN3CCNCC3)c2)cc1	-1	-16	77*	0	3	13
COc1ccccc1N1CCN(C(=O)c2ccc3c(c2)C(=O)N(c2ccccn2)C3=O)CC1	-1	1	68*	0	-7	-4
Cc1ccc(S(=O)(=O)C2CCN(CC(=O)c3ccc(F)cc3)CC2)cc1	0	-1	-10	0	.	.
O=C1CC(N2CCN(Cc3ccccc3)CC2)C(=O)N1c1ccc(F)cc1 (centres undefined)	2	8	2	1	.	.
CC12CCC(C(=O)Nc3ccc(Cl)c(Cl)c3)(CC1=O)C2(C)C (centres undefined)	2	8	2	0	.	.
O=C(NCCN1CCOCC1)c1cccc(CN(C(=O)c2nc3ccc(-c4cn[nH]c4)cc3s2)C2CC2)c1	1	15	66*	2	73*	6	AlphaScreen DR=>6.5
Cn1nnnc1SCC(=O)N1CC2(C)CC1CC(C)(C)C2 (centres undefined)	0	-7	3	0	.	.
O=C(O)C1C(C(=O)Nc2ccc(Cl)cc2)C2C=CC1C21CC1 (centres undefined)	-1	-13	18	1	.	.
O=C(N/N=C/c1ccccc1[N+](=O)[O-])c1ccccc1[N+](=O)[O-]	-1	-46	-4	0	.	.
CN1CCC(=NNc2nc3ccccc3[nH]2)CC1	-1	-26	53*	0	8	2
N#Cc1cccc(NC(=O)CCCc2ccccc2)c1	0	-41	-12	0	.	.
c1cc(-n2cncn2)cc(Nc2ccc(N3CCOCC3)cc2)n1	0	-28	50	0	.	.
CC(C)OC(=O)c1c(NC(=O)c2cnn3c(C(F)(F)F)cc(-c4ccccc4)nc23)sc2c1CCCC2	-1	-3	13	1	.	.
SMILES	GPR151 ag	TEAD-YAP block	MITF inh	FBW7 act	MITF inh conf	AlphaScreen intf2	others
CC(NC(=O)CN1CCN(c2cccc(Cl)c2)CC1)c1ccccc1 (centres undefined)	0	2	0	0	.	.
O=C(Nc1ccc(-c2cn[nH]c2)c(C(F)(F)F)c1)C1COc2ccccc2O1 (centres undefined)	0	-37	61*	1	37*	3	AlphaScreen DR=>6.5
Cc1nc2ccccn2c1C(=O)NCc1ccccc1	5	-5	-2	0	.	.
Cc1cc(C(N)=O)c(C)n1CCCn1ccnc1	0	2	76*	-1	15	22
CCCNc1nc(Nc2nccc3ccccc23)nc2c1ncn2-c1ccccc1	2	6	-2	0	.	.
Cc1ccc(C)c(NC(=O)Cc2cccs2)c1	-1	8	15	0	.	.
CCNc1nc(NCC)nc(N2N=C(C)CC2=O)n1	0	8	71*	0	41*	66*
Fc1ccccc1OCCN1CCN(Cc2ccccc2)CC1	2	-12	73*	0	2	-5
C=CCNCC(O)COc1cc(Cl)ccc1Cl (centres undefined)	1	4	53*	0	-11	-3
COc1ccc(CCN(CCC(=O)O)CCC(=O)O)cc1OC	-1	1	58*	0	-13	-3
COc1cc(CN2CCC(N3CCCC3)CC2)cc(OC)c1OC	0	3	58*	0	-6	-6
Cc1cc(C)n(CCNC2CCN(c3ccc(C(=O)NC(C)c4ccccc4)cc3)CC2)n1 (centres undefined)	-2	11	91*	0	0	-2
CCN(CC)CCN1CC(c2ccccc2)CC1=O (centres undefined)	0	5	58*	0	17	11
O=C1CCCN1CCCNc1nc(Nc2ccc(C(F)(F)F)cc2)nc2c1ncn2-c1ccsc1	0	12	5	0	.	.
COc1ccc(CNS(=O)(=O)c2cc(C(=O)Nc3ccc(Oc4ccccc4)cc3)ccc2F)cc1	1	6	33	0	.	.
COc1ccc(OCCCC(=O)Nc2sc3c(c2C(N)=O)CCC(C)C3)cc1 (centres undefined)	1	5	5	0	.	.
COc1ccc(CN2CCN(Cc3c[nH]c4ccccc34)CC2)c(OC)c1	0	6	58*	0	9	9
O=[N+]([O-])c1ccccc1CN1CCC(N2CCc3ccccc3C2)CC1	-2	6	71*	0	13	27
COc1cc(CN2CCN(Cc3ccccc3)CC2)cc2c1OCO2	0	-1	78*	0	7	-2
c1cn2cc(Cc3nnc4n3CCC4)nc2s1	0	14	80*	-1	13	27
O=c1[nH]c(-c2ccco2)nc2sc3c(c12)CCCC3	-1	-28	81*	0	69*	-13	AlphaScreen DR=>9.7
Oc1ccc(CNc2ccccc2F)c2cccnc12	-1	2	68*	-1	70*	100*
O=C(C1CCC(Nc2nccc(-c3ccc4nc(C5CC5)[nH]c(=O)c4c3)n2)CC1)N1CCCC1 (centres undefined)	0	-17	59*!	2.6*!	63*	-10	AlphaScreen DR=>6.5
O=C(/C=C/c1ccco1)Nc1nnc(-c2ccco2)s1	0	30	52*	0	57*	8	AlphaScreen DR=>6.5
O=C(c1cc(F)c(F)cc1F)N1CCN2C(=O)[C@@H]3CCCN3C(=O)[C@H]2C1	0	-6	-2	0	.	.
